According to ChEMBL document CHEMBL3433997, “St. Jude Leishmania screening dataset” (2016):
Where “and” joins values, the source holds several entries; their conditions need not be identical. Identical values can stand only once.

Experiments:
Format in all cases: functional
[1] = biological target: Solute carrier family 2, facilitated glucose transporter member 1 (Homo sapiens) (UniProt P11166); assay: ST_JUDE_LEISH: Cytotoxicity at 2uM final concentration against transgenic Leishmania Mexicana promastigotes LmGLUT1 that are glucose transport deficient and complemented with the human glucose transporter GLUT1. Activity is measured by DNA content using SYBR green in vitro
Solute carrier family 2, facilitated glucose transporter member 1 (Homo sapiens), sequence (P11166 whole entry): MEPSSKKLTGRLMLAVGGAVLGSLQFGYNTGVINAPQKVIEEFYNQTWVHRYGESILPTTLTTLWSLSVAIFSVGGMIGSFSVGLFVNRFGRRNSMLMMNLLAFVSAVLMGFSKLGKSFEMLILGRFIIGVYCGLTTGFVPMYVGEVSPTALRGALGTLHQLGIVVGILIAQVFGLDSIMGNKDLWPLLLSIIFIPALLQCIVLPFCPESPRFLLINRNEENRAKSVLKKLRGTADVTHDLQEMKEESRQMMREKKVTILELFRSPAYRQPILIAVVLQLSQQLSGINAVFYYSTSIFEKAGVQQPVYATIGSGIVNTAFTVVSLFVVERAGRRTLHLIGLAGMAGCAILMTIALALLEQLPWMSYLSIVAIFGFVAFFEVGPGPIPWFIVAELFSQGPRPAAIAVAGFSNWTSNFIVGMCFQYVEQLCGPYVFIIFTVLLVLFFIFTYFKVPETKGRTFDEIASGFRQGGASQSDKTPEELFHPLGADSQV

[2] = biological target: Hexose transporter 1 (Plasmodium falciparum) (UniProt O97467); assay: ST_JUDE_LEISH: Cytotoxicity at 2uM final concentration against transgenic Leishmania Mexicana promastigotes LmPfHT that are glucose transport deficient and complemented with the Plasmodium falciparum hexose transporter. Activity is measured by DNA content using SYBR green in vitro
[3] = biological target: Glucose transporter (Leishmania mexicana) (UniProt O61059); assay: ST_JUDE_LEISH: Cytotoxicity at 2uM final concentration against transgenic Leishmania Mexicana promastigotes LmGT2 that are glucose transport deficient and complemented with the L. Mexicana glucose transporter 2. Activity is measured by DNA content using SYBR green in vitro

SMILES	inhibition [1]	inhibition [2]	inhibition [3]
CC1(C)CCCC(=Cc2ccc(Br)cc2)C1(O)Cn1ccnc1 (stereo not given)	27.9%	20.9%	13.5%
CN1CCN(CCCN(C(=O)Nc2cc(C(F)(F)F)cc(C(F)(F)F)c2)c2ccccc2Cc2ccccc2)CC1	0.6%	0.83%	-8.69%
OCC1CCN(Cc2ccc(-c3ccc(-c4nc5cc(F)ccc5[nH]4)cc3)cc2)CC1	6.63%	4.55%	4.78%
CCN1CCC(N(Cc2ccc(-c3ccc(C(F)(F)F)cc3)cc2)C(=O)Cn2c(SCc3cccc(F)c3F)cc(=O)c3ccccc32)C1 (stereo not given)	0.27%	-0.31%	-0.18%
O=C(Nc1ccc2c(c1)CCN2C1CCN(Cc2cccc(F)c2F)C1)c1ccco1 (stereo not given)	2.08%	1.62%	2.93%
COc1ccc(-c2cnn3ccc(Nc4cc(OC)c(OC)c(OC)c4)nc23)cc1OC	17.3%	11.4%	9.46%
CCCS(=O)(=O)N1CCC(CO)(Cc2ccccc2C(F)(F)F)CC1	2.81%	3.09%	2.87%
COc1ccc(CNc2cc(C)nc3sc4c(c23)CCC2(C4)OCCO2)cc1	1.79%	1.85%	0.47%
CCN1CCN(C(=O)NC(C(=O)N2CCCC(COc3ccc(Cc4ccccc4)cc3)C2)c2cccs2)C(=O)C1=O (stereo not given)	3.59%	3.3%	4.28%
COc1ccc2nccc([C@H](O)CN3CCC(NCc4nc5cccc(F)c5[nH]4)CC3)c2c1	3.63%	1.1%	2.36%
CC(C)c1ccc(NC(=O)Nc2ccc(CCNCCCc3ccccc3)cc2)cc1	0.62%	0.01%	0.36%
Cc1cc(=O)c2cc(Oc3cccc(OC(F)(F)F)c3)ccc2[nH]1	1.1%	2.75%	4.49%
CC(NC(=O)c1ccc(O)c(-c2ccc(Cl)c(Cl)c2)c1)C(=O)NCCN1CCCC1 (stereo not given)	7.43%	6.16%	4.25%
CCN(CC)CCNc1ccnc2[nH]c3ccc(C)cc3c12	0.06%	0.18%	0.34%
COc1c(F)ccc2ncc(Cl)c(CCN3CCC(NCc4ccc5c(n4)NC(=O)CS5)CC3)c12	6.45%	6.77%	-2.91%
O=C(NCCc1ccccc1F)c1ccc(N2CCN(c3ccncc3)CC2)cn1	10.3%	9.09%	8.65%
OCC1CCN(Cc2ccc(-c3ccc(-c4nc5ccccc5[nH]4)cc3)cc2)CC1	6.11%	5.06%	5.45%
CC[C@H](N/C(=N\c1ccc(-c2ccccc2)cc1)Nc1ccc(C#N)cc1O)c1ccccc1	4.55%	3.4%	2.55%
O=C(O)c1ccc2nc(-c3ccccn3)c(-c3ccccn3)nc2c1	-0.91%	-3.35%	-0.14%
Cc1cccn2c(=O)c3cc(C(=O)NCCc4ccccc4)c(=N)n(CCCOC(C)C)c3nc12	8.75%	6.64%	2.98%
CCOc1c(CNCCCNc2nc3ccccc3[nH]2)cc(I)cc1OC	1.59%	1.56%	2.86%
Clc1ccc(Nc2nc(-c3ccccn3)cs2)nc1	67.7%	27.3%	22.7%
CCCC(C)c1ccc(N2C(N)=NC(N)=NC2(C)C)cc1 (stereo not given)	2.85%	2.75%	0%
CCOc1ccc(-c2nonc2NC(=O)c2ccccc2OC)cc1OCC	3.08%	2.92%	0.46%
CC(C)N1CCN(C(=O)c2ccc(CN(C)CCCN3CCN(c4cccc(Cl)c4Cl)CC3)s2)CC1	0.58%	0.7%	0.8%

SMILES	inhibition [1]	inhibition [2]	inhibition [3]
NC1CCN(Cc2ccc(-c3ccc(-c4nc5ccccc5[nH]4)s3)cc2)C1 (stereo not given)	3.97%	1.77%	3.21%
CC(C)(C)n1nnnc1C(c1cccnc1)N(Cc1ccccc1)Cc1ccc(Cl)cc1 (stereo not given)	2.8%	10.2%	2.8%
N=C(N)c1nc2ccccc2s1	1.87%	1.89%	2.04%
Cn1nccc1C(=O)NCCNCc1cccc(-c2ccc(-c3nc4ccccc4[nH]3)cc2)c1	0.23%	0.79%	-1.98%
Cc1cc(C)c(C)c(OCCCON2C(=N)N=C(N)NC2(C)C)c1C	1.55%	-0.22%	2.17%
CCCCCN1CCC(NS(=O)(=O)c2cccc(C(=O)Nc3ccc(Cl)cc3)c2)CC1	-0.5%	1.63%	2.4%
Cc1ccc(F)cc1S(=O)(=O)N1CCCCC(c2ccc(C(F)(F)F)cc2)=N1	7.48%	5.61%	8.34%
O=C(NCCCCN1CCC(c2ccc3c(c2OCC2CC2)CCCC3)CC1)c1ccc(NC(=O)c2ccc(Cl)cc2)cc1	7.74%	6.44%	8.96%
CCCCCCCCCCN1C(=O)C2C(CCCCNC(C)=O)NC3(C(=O)N(Cc4ccc(C(C)(C)C)cc4)c4ccccc43)C2C1=O (stereo not given)	9.76%	9.32%	3.53%
CC[C@H](NC(=O)c1c(N)c(-c2sccc2Cl)nc2ccccc12)c1ccccc1	3.8%	0.64%	1.74%
c1ccc(OCCCCN2CCCCC2)cc1	0.95%	0.56%	-4.15%
CC(C)(C)c1ccc(CN2CCC(CNC(=O)c3cc(-c4cccc(C(F)(F)F)c4)cs3)C2)cc1 (stereo not given)	-1.18%	-0.44%	-5.97%
Cc1cc(N(C)C2CCN(CC3CCCCC3)C2)nc(Nc2ccc(Br)cc2)n1 (stereo not given)	2.84%	4.85%	2.06%
CC(C)(C)C1=CC(=NNC(=O)c2ccncc2)C=C(C(C)(C)C)C1=O	11.8%	14%	-0.13%
Cn1cnc(CCNC(=O)c2cccc(-c3csc(-c4nc5ccccc5[nH]4)c3)c2)c1	-1.62%	-0.39%	-0.89%
COC(=O)c1cccc(NC(=O)NC2CCN(c3ccnc(NCc4ccc(F)cc4)n3)CC2)c1	-2.83%	-2.8%	-0.54%
CCOC(=O)c1c(CNc2ccncc2)n(C)c2cc(Br)c(OC(C)=O)cc12	-0.11%	2.99%	1.88%
Cc1cccc2nc(-c3cccc(-c4ccc(NC(=O)Cc5ccc[n+]([O-])c5)cc4)c3)[nH]c12	0.18%	1.16%	0.56%
c1cc(CNCc2ccc3c(c2)OCO3)cc(-c2cccc(CNc3ccc4ncccc4c3)c2)c1	0.81%	1.4%	-0.38%
O=S(=O)(NCCN1CCCC1)c1ccc(-c2ccc(CN3Cc4ccccc4C3)cc2)s1	-0.63%	-0.5%	-2.59%
O=C(Nc1cccc(-c2ccc(-c3nc4cc(F)ccc4[nH]3)cc2)c1)c1cccnc1	7.59%	7.21%	6.47%
CCc1cccc2c(C#N)cn(CC(=O)Nc3ccc(OC)cc3)c12	0.84%	3.26%	1.27%
Cc1ccc2[nH]c(C)cc(=NN=Cc3ccccc3Cl)c2c1	2.11%	3.39%	0.08%
COc1ccccc1NC(=S)N/N=C/c1ccc(O)cc1O	1.28%	6.07%	0.42%
c1ccc2cc3c(NCCN4CCOCC4)ccnc3cc2c1	7.07%	6.74%	7.2%

SMILES	inhibition [1]	inhibition [2]	inhibition [3]
O=C(/C=C/c1ccc(Cl)c(Cl)c1)NC1CCN(CCCNC(=O)c2cccc(Cl)c2)CC1	6.07%	6.03%	7.01%
CC1CCN(Cc2c(O)ccc3c(O)c(-c4nc5ccccc5s4)c(=N)oc23)CC1	0.12%	0.79%	-0.56%
O=C(c1cc(C(=O)Nc2ccccc2)c(=O)n(-c2ccccc2)c1)c1cc(Cl)ccc1O	3.8%	3.56%	2.58%
CCNS(=O)(=O)c1ccc(Oc2ccc([N+](=O)[O-])cc2)cc1	0.11%	-1.31%	-1.68%
Cn1c(NC2CCN(CC3CCN(C(=O)/C=C/c4ccc(Cl)c(Cl)c4)CC3)CC2)nc2ccccc21	49.9%	13.8%	81.9%
CS(=O)(=O)NCCCNCc1cccc(-c2csc(-c3nc4ccccc4[nH]3)c2)c1	-0.84%	-0.51%	-0.84%
Oc1ccc2ncnc(Nc3ccc(OCc4cccc(F)c4)c(Cl)c3)c2c1	-2.81%	-0.64%	-1.78%
Cc1[nH]c2cc(F)ccc2c(=O)c1Cc1ccc(Cl)cc1.Cc1[nH]c2cccc(F)c2c(=O)c1Cc1ccc(Cl)cc1	23.5% and 29.2%	37.3% and 55.7%	14.3% and 15%
Cc1cc(N[C@@H](Cc2ccccc2)C(=O)NCCOc2ccccc2)nc(NCCc2ccccc2)n1	6.59%	5.86%	3.92%
COc1ccc(C(=O)N2CCC3(CC2)C(=O)N(CC(=O)NCC2CCCCC2)CN3c2ccccc2)cc1	3.99%	4.58%	3.35%
Cc1ccc(CN2CCCN(Cc3cccc(C(=O)Nc4ccc(C(C)(C)C)cc4)c3)CC2)s1	7.92%	2.76%	0.76%
ON=C1CCc2cc(-c3nc(-c4ccc(OCCN5CCCCC5)cc4)[nH]c3-c3ccncc3)ccc21	-1.78%	-1.49%	-1.7%
CCCCCCNC(=O)C1Cc2c([nH]c3ccc(C)cc23)C2(CCN(CCc3ccccc3)CC2)N1 (stereo not given)	0.36%	1.61%	3.44%
O=C(NCc1ccco1)c1ccc(CN2CCN(C(c3ccccc3)c3ccccc3)CC2)cc1	7.85%	6.41%	4.79%
Cc1cccn2c(=O)c3cc(C(=O)NC(C)c4ccccc4)c(=N)n(CCN4CCOCC4)c3nc12 (stereo not given)	3.65%	1.65%	-1.52%
COc1cc2nc(-c3ccccc3)nc(N3CCN(C(=O)c4ccco4)CC3)c2cc1OC	13.7%	8.22%	7.06%
Cc1[nH]c(C)c(-c2ccc(-c3ccccc3Cl)nc2)c(=O)c1Cl	3.05%	3.94%	3.11%
CC(Cc1ccc(C(=O)OCCOC(=O)c2ccc(CC(C)NCC(O)c3cccc(C(F)(F)F)c3)cc2)cc1)NCC(O)c1cccc(C(F)(F)F)c1 (stereo not given)	1.7%	-0.31%	2.65%
COc1cc(CC2c3cc(O)c(Cl)cc3CCN2C)c(OC)cc1C (stereo not given)	3.63%	4.4%	5.31%
CCCCCCN1CCCN(Cc2ccc(C(=O)Nc3ccc(F)c(F)c3)cc2)CC1	17.1%	18.5%	12.9%
Cn1cnc(CCNC(=O)c2ccc(-c3ccc(-c4nc5cc(C(F)(F)F)ccc5[nH]4)s3)cc2)c1	2.93%	3.77%	3.14%
c1ccc2c3c(ccc2c1)Sc1c(ccc2ccccc12)N3	6.27%	5.61%	5.33%
CCc1ccc(CN2CCCCC(NC(=O)c3cc(-c4ccccc4F)cs3)C2)cc1 (stereo not given)	-2.71%	-0.89%	1.12%
O=C1SC(=Cc2ccc(O)c(O)c2)C(=O)N1c1ccccc1	2.29%	2.56%	0.86%
Cc1ncccc1C(=O)Nc1cccc(-c2cccc(-c3nc4cc(C(F)(F)F)ccc4[nH]3)c2)c1	0.73%	1.25%	-2.48%
